Results filed as inconclusive are left out. A call without a number means that no potency is given here. Calls of active or inactive are those of the source. Calls come from the whole dose curve; as a rule, active = well fitted cell-killing curve with a large enough effect; inconclusive = small, poorly fitted or top-dose-only effect, or effect the other way; inactive = no such curve, though single readings can be large or run the other way.
Assays:
[1] = Viability qHTS for spleen associated tyrosine kinase inhibitor (SYKi) naive MV4-11 cells (AID 1963823); note: nearly all actives have a fitted effect of over 40% in size
How it was run: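 Seeding of 500 SYKi-naive MV4-11 cells per well onto pre-dispensed compounds preceded a 72 hr incubation at 37 C. Luminescent CellTiter-Glo signal, read after 10 min at room temperature, reflected viable cells.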

[2] = Viability qHTS for spleen associated tyrosine kinase inhibitor (SYKi) drug resistant MV4-11 cells (AID 1963824); note: nearly all actives have a fitted effect of over 35% in size
How it was run: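 SYK inhibitor-resistant MV4-11 AML cells, 500 per well, added to predispensed compounds and incubated 72 hr at 37 C, 5% CO2. Viability measured by CellTiter-Glo luminescence after 10 min at room temperature.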
Potency is the fitted concentration of half-maximal effect.

SMILES | Potency [1] | Potency [2]
CC1(C)C[C@H]2C=C(C=O)[C@]3(C(=O)O)C[C@]3(C)[C@H]2C1 | inactive | inactive
O=C(O)c1ccnc2cc(C(OCC3CCC(F)(F)CC3)c3ccccc3Cl)[nH]c12 (centres undefined) | inactive | inactive
C/C=C/C=C/C(CC(=O)O)Nc1ccc(C=O)cc1 (centres undefined) | inactive | inactive
CC(C)(C)n1nc(Cc2cccc3ccccc23)c2c(N)ncnc21 | 10.3 µM (active) | 13 µM (active)
CCS(=O)c1nc(-c2cccc(OCc3ccccc3)c2)cc(C(F)(F)F)n1 (centres undefined) | 2.91 µM (active) | 5.8 µM (active)
COc1cc(/C=C/C(=O)O[C@H]2[C@@H]3C=CO[C@@H](O[C@@H]4O[C@H](CO)[C@@H](O)[C@H](O)[C@H]4O)[C@@H]3[C@@]3(CO)O[C@@H]23)ccc1O | inactive | inactive
CNC(=S)NS(=O)(=O)c1cc(CCNC(=O)c2cc(Cl)ccc2OC)ccc1OC | inactive | inactive
O=C(OCC1OC(Oc2ccc(O)cc2COC(=O)C2(O)C(O)CCC(=O)C2OC(=O)C2C=CCC2)C(OC(=O)C2C=CCC2)C(O)C1O)C1C=CCC1 (centres undefined) | inactive | inactive
CC1(C)CC[C@]2(C(=O)O)[C@H](O)C[C@]3(C)C(=CCC4[C@@]5(C)CC[C@H](O[C@@H]6OC[C@@H](O)[C@H](O)[C@H]6O)[C@@](C)(C(=O)O)C5CC[C@]43C)[C@@H]2C1 (some centres undefined) | inactive | inactive
O=C(/C=C\n1cnc(-c2cc(C(F)(F)F)cc(C(F)(F)F)c2)n1)N1CC(F)(F)C1 | 0.366 µM (active) | 0.731 µM (active)
COc1cc(/C=C/C(=O)O[C@H]2C[C@@H]3C(C(=O)O)=CO[C@@H](O[C@@H]4O[C@H](CO)[C@@H](O)[C@H](O)[C@H]4O)[C@@H]3[C@H]2C)ccc1O | inactive | inactive
C[C@@H]1O[C@@H](O[C@H]2[C@@H]3C=CO[C@@H](O[C@@H]4O[C@H](CO)[C@@H](O)[C@H](O)[C@H]4O)[C@@H]3[C@@]3(CO)O[C@@H]23)[C@H](O)[C@H](OC(=O)/C=C/c2ccc(O)cc2)[C@H]1OC(=O)/C=C/c1ccc(O)cc1 | inactive | inactive
CC1(C)CC[C@]2(C(=O)O[C@@H]3O[C@H](CO)[C@@H](O)[C@H](O)[C@H]3O)CC[C@]3(C)C(=CCC4[C@@]5(C)C[C@@H](O)[C@H](O)C(C)(C)C5[C@H](O)C[C@]43C)[C@@H]2[C@@H]1O (some centres undefined) | inactive | inactive
CC(C)(O)c1ccn2c(-c3ccc(F)c(-c4ccc(F)cc4C#N)c3)cnc2c1F | 9.2 µM (active) | 8.2 µM (active)
CC(NC(=O)CC(=O)O)C(=O)Nc1ccccc1C(N)=O (centres undefined) | inactive | inactive
COC(=O)C1=CO[C@@H](O[C@@H]2O[C@H](CO)[C@@H](O)[C@H](O)[C@H]2O)C2C1C(=O)C[C@H]2C (some centres undefined) | inactive | inactive
CC1=CC2/C=C(\C)CCC(O)C(=O)C(O)CC(=O)C23C(=O)NC(CC(C)C)C3C1C (centres undefined) | 10 µM (active) | 11.2 µM (active)
